The results in this text go back to PubChem BioAssay (NCI).

The nature of assay [1]: NCI Yeast Anticancer Drug Screen. Data for the rad50 strain (AID 155).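 Also: 0% = growth of vehicle-only cultures of the same strain.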 The following applies: S. cerevisiae rad50 strain growth inhibition, hits give high values. In short, it runs like this: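 DNA repair mutant yeast, compound exposure, growth read-out; inhibition is taken relative to vehicle.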
Assay [2] is described as follows: NCI Yeast Anticancer Drug Screen. Data for the mec2-1 strain (AID 157). The following applies: S. cerevisiae mec2-1 strain, hits give high values. In a few lines: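 Vehicle-treated cultures served as reference for growth inhibition of compound-exposed mec2-1 yeast.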
Assay [3] is described as follows: NCI Yeast Anticancer Drug Screen. Data for the sgs1 mgt1 strain (AID 161).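 Also: 0% = growth of cultures given vehicle only.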 Conditions: S. cerevisiae sgs1 mgt1 strain, hits give high values. In a few lines: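 Test agents were incubated with a DNA-repair-mutant yeast strain. Growth was then read and compared against vehicle-treated controls.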
Assay [4] in a line: NCI Yeast Anticancer Drug Screen. Data for the cln2 rad14 strain (AID 165).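 Also: 0% = growth equal to vehicle treated cultures.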 The following applies: S. cerevisiae cln2 rad14 strain, hits give high values. In a few lines:
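Each compound was tested on cln2 rad14 yeast. Inhibition of growth was calculated against vehicle-exposed controls.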

Assay [5] can be described thus: NCI Yeast Anticancer Drug Screen. Data for the bub3 strain (AID 167). Conditions: S. cerevisiae bub3 mutant strain, hits give high values. In a few lines: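 In this screen, a yeast mutant lacking normal mitotic checkpoint function is challenged with compound. Relative growth versus vehicle gives the inhibition value.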
Assay [6] in a line: NCI Yeast Anticancer Drug Screen. Data for the mlh1 rad18 strain (AID 175). The following applies: S. cerevisiae mlh1 rad18 strain growth inhibition, hits give high values. In short, it runs like this: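 Vehicle-treated cultures served as the reference for growth inhibition in a yeast strain carrying DNA damage repair alterations exposed to each compound.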
The mark [7] stands for this setting: at 5.0 µM (retest, dose inferred, filed as 0.5).
The mark [8] stands for this setting: at 50.0 µM (retest, dose inferred, filed as 5.0).

Compounds without any hit were thinned out: in the full panel of roughly 79,000, 15% have a hit. Values without a mark were called inactive. The source made the active and inactive calls. Rule as the data show it: active = growth inhibition above about 70%; inactive = the rest.

Regarding `CCCCCCCCCCCCCC(=O)O[C@H]1CC[C@H](NC(=O)[C@H](OC)[C@H](O)[C@@H](O)[C@H](O)/C=C/C(C)C)C(=O)NC1`, the growth inhibition in assay [1] (setting [7]) was -1%; in assay [1] (setting [8]), 93% (active); in assay [1] (at 50.0 µM), 88.1% (active); in assay [2] (setting [7]), 4%; in assay [2] (setting [8]) it was 96% (active); in assay [2] (at 50.0 µM), 87.4% (active). The growth inhibition was -2% in assay [3] (setting [7]); 92% (active) in assay [3] (setting [8]); 89.5% (active) in assay [3] (at 50.0 µM); 11% in assay [4] (setting [7]); 93% (active) in assay [4] (setting [8]); 71.5% (active) in assay [4] (at 50.0 µM). Also, the growth inhibition in assay [5] (setting [7]) was 4%; in assay [5] (setting [8]), 96% (active); in assay [5] (at 50.0 µM) it was 92.2% (active); in assay [6] (setting [7]), -1%; in assay [6] (setting [8]), 94% (active); in assay [6] (at 50.0 µM), 85.6% (active).

`Cc1ccc(OP(=O)(Oc2ccc(C)cc2)Oc2ccc(C)cc2)cc1.Cc1ccc(OP(=O)(Oc2ccc(C)cc2)Oc2ccc(C)cc2)cc1.Cc1ccc(OP(=O)(Oc2ccc(C)cc2)Oc2ccc(C)cc2)cc1.Cc1ccc(OP(=O)(Oc2ccc(C)cc2)Oc2cccc(C)c2)cc1.[Cd+2].[O-][Cl+3]([O-])([O-])O`: the growth inhibition is 12% in assay [1] (setting [7]); 64% in assay [1] (setting [8]); 58.6% in assay [1] (at 50.0 µM); 6% in assay [2] (setting [7]); 33% in assay [2] (setting [8]); 45% in assay [2] (at 50.0 µM). Further, the growth inhibition in assay [3] (setting [7]) is 9%; in assay [3] (setting [8]), 29%; in assay [3] (at 50.0 µM) it was 20%; in assay [4] (setting [7]), -11%; in assay [4] (setting [8]), 32%; in assay [4] (at 50.0 µM), 62.6%. The growth inhibition in assay [5] (setting [7]) is 10%; in assay [5] (setting [8]), 23%; in assay [5] (at 50.0 µM), 36.6%; in assay [6] (setting [7]) it was 10%; in assay [6] (setting [8]) it was 36%; in assay [6] (at 50.0 µM) it was 39.2%.

With `O=C1C(C(Nc2ccccc2)c2ccccc2)=C([O-])c2ccccc21.O=C1C(C(Nc2ccccc2)c2ccccc2)=C([O-])c2ccccc21.[Ni+2]` (configuration not stated), the growth inhibition was 57% in assay [1] (setting [7]); 81% (active) in assay [1] (setting [8]); 63.3% in assay [1] (at 50.0 µM); 33% in assay [2] (setting [7]); 55% in assay [2] (setting [8]); 71% (active) in assay [2] (at 50.0 µM). Moreover, the growth inhibition in assay [3] (setting [7]) is 49%; in assay [3] (setting [8]), 80% (active); in assay [3] (at 50.0 µM), 36.6%; in assay [4] (setting [7]), 46%; in assay [4] (setting [8]), 46%; in assay [4] (at 50.0 µM), 55.8%. Moreover, the growth inhibition in assay [5] (setting [7]) was 51%; in assay [5] (setting [8]), 84% (active); in assay [5] (at 50.0 µM) it was 73.8% (active); in assay [6] (setting [7]), 39%; in assay [6] (setting [8]), 81% (active); in assay [6] (at 50.0 µM), 63.1%.

As for `COc1cc(C2c3cc4c(cc3OC(N3CCOCC3)C2C)OCO4)cc(OC)c1OC` (configuration not stated), the growth inhibition in assay [1] (setting [7]) was 18%; in assay [1] (setting [8]) it was 22%; in assay [1] (at 50.0 µM), -12.6%; in assay [2] (setting [7]), 21%; in assay [2] (setting [8]), 31%; in assay [2] (at 50.0 µM) it was -2.55%. The growth inhibition in assay [3] (setting [7]) was -17%; in assay [3] (setting [8]) it was -10%; in assay [3] (at 50.0 µM), -1.05%; in assay [4] (setting [7]), 4%; in assay [4] (setting [8]), 0%; in assay [4] (at 50.0 µM) it was 4.2%. The growth inhibition in assay [5] (setting [7]) was 0%; in assay [5] (setting [8]), -11%; in assay [5] (at 50.0 µM), 13.3%; in assay [6] (setting [7]), 22%; in assay [6] (setting [8]), 28%; in assay [6] (at 50.0 µM), 0.7%.

Consider `NC(=O)Nc1ccc([As](Sc2ccccc2C(=O)O)Sc2ccccc2C(=O)O)cc1`, for which the growth inhibition in assay [1] (setting [7]) is -1%; in assay [1] (setting [8]) it was 14%; in assay [1] (at 50.0 µM), 15.9%; in assay [2] (setting [7]), -3%; in assay [2] (setting [8]) it was -1%; in assay [2] (at 50.0 µM), 4.75%. The growth inhibition was -3% in assay [3] (setting [7]); 10% in assay [3] (setting [8]); 17.3% in assay [3] (at 50.0 µM); -8% in assay [4] (setting [7]); 24% in assay [4] (setting [8]); 28.9% in assay [4] (at 50.0 µM). The growth inhibition in assay [5] (setting [7]) is -8%; in assay [5] (setting [8]), 26%; in assay [5] (at 50.0 µM), -7.1%; in assay [6] (setting [7]), -4%; in assay [6] (setting [8]) it was 8%; in assay [6] (at 50.0 µM) it was 20.1%.

On to `CN(C)c1ccc(C(c2c(O)c3ccccc3oc2=O)c2c(O)c3ccccc3oc2=O)cc1`, for which the growth inhibition was 0% in assay [1] (setting [7]); 40% in assay [1] (setting [8]); 59.2% in assay [1] (at 50.0 µM); -8% in assay [2] (setting [7]); 26% in assay [2] (setting [8]); 65.6% in assay [2] (at 50.0 µM). Also, the growth inhibition in assay [3] (setting [7]) is 4%; in assay [3] (setting [8]), 42%; in assay [3] (at 50.0 µM), 60%; in assay [4] (setting [7]), -5%; in assay [4] (setting [8]), 13%; in assay [4] (at 50.0 µM), 18.5%. Moreover, the growth inhibition in assay [5] (setting [7]) was -3%; in assay [5] (setting [8]), 16%; in assay [5] (at 50.0 µM), 34.3%; in assay [6] (setting [7]) it was -3%; in assay [6] (setting [8]), 13%; in assay [6] (at 50.0 µM), 51%.

As to `CN(C=O)C(=S)[S][Sb]([S]C(=S)N(C)C=O)[S]c1nc2ccc(N=Nc3ccc(NS(=O)(=O)c4ccc(NC(=O)C(N5CC5)(N5CC5)N5CC5)cc4)cc3)cc2s1`, the growth inhibition in assay [1] (setting [7]) is 4%; in assay [1] (setting [8]) it was 6%; in assay [1] (at 50.0 µM), 99.2% (active); in assay [2] (setting [7]), 0%; in assay [2] (setting [8]), -5%; in assay [2] (at 50.0 µM), 99.3% (active). The growth inhibition in assay [3] (setting [7]) is -1%; in assay [3] (setting [8]), 20%; in assay [3] (at 50.0 µM), 99.5% (active); in assay [4] (setting [7]), 4%; in assay [4] (setting [8]), 3%; in assay [4] (at 50.0 µM) it was 98.7% (active). Also, the growth inhibition in assay [5] (setting [7]) was 2%; in assay [5] (setting [8]), 8%; in assay [5] (at 50.0 µM), 99.2% (active); in assay [6] (setting [7]), 0%; in assay [6] (setting [8]) it was 4%; in assay [6] (at 50.0 µM) it was 99.2% (active).

On to `COC1OC(OC)[CH]([Hg][Cl])C1OC` (configuration not stated), for which the growth inhibition in assay [1] (setting [7]) is 99% (active); in assay [1] (setting [8]) it was 99% (active); in assay [1] (at 50.0 µM), 99.5% (active); in assay [2] (setting [7]), 99% (active); in assay [2] (setting [8]), 100% (active); in assay [2] (at 50.0 µM), 99.7% (active). For the same compound, the growth inhibition in assay [3] (setting [7]) is 99% (active); in assay [3] (setting [8]) it was 99% (active); in assay [3] (at 50.0 µM) it was 99.4% (active); in assay [4] (setting [7]), 99% (active); in assay [4] (setting [8]), 99% (active); in assay [4] (at 50.0 µM), 98.5% (active). In addition, the growth inhibition in assay [5] (setting [7]) was 100% (active); in assay [5] (setting [8]) it was 99% (active); in assay [5] (at 50.0 µM), 99.2% (active); in assay [6] (setting [7]), 99% (active); in assay [6] (setting [8]) it was 99% (active); in assay [6] (at 50.0 µM), 99.4% (active).

Take `COC1=C(Cl)C(=O)c2ccccc2C1=O`: the growth inhibition in assay [1] (setting [7]) was 8%; in assay [1] (setting [8]) it was 98% (active); in assay [1] (at 50.0 µM) it was 99.2% (active); in assay [2] (setting [7]), 15%; in assay [2] (setting [8]), 99% (active); in assay [2] (at 50.0 µM) it was 99.5% (active). The growth inhibition in assay [3] (setting [7]) was 6%; in assay [3] (setting [8]) it was 99% (active); in assay [3] (at 50.0 µM) it was 99.6% (active); in assay [4] (setting [7]) it was -2%; in assay [4] (setting [8]) it was 98% (active); in assay [4] (at 50.0 µM) it was 99.1% (active). Moreover, the growth inhibition in assay [5] (setting [7]) was 30%; in assay [5] (setting [8]) it was 98% (active); in assay [5] (at 50.0 µM), 99.2% (active); in assay [6] (setting [7]) it was 7%; in assay [6] (setting [8]), 99% (active); in assay [6] (at 50.0 µM), 99.4% (active).
